Source: PubChem BioAssay (NCATS)
Inconclusive results are not listed. Entries that show only a call come without a potency. Activity calls are given as the source filed them. The call rests on the fitted dose curve; in most records, active means well fitted cell-killing curve with a large enough effect; inconclusive means small, poorly fitted or top-dose-only effect; inactive means no such curve, though single readings can be large or run the other way.

assay: qHTS of pediatric cancer cell lines to identify multiple opportunities for drug repurposing: Primary screen for NB1643 cells (AID 1347099); settings: NB1643 neuroblastoma viability, CellTiter-Glo luminescence, 48 h; series mostly up to 46 µM; further: nearly all actives have a fitted effect of over 50% in size
Text: Drug repurposing or repositioning has been offered as a strategy for drug development in oncology programs. This approach has special potential for childhood cancers and other rare or orphan diseases, where the expected return on new drug development has been a disincentive to pharmaceuticals. […] In this project we exploit the poly-pharmacology of drugs to discover new indications via phenotypic screening of a panel of 19 well-characterized cell lines derived from solid tumors seen in children and adolescents. The goal is to identify approved drugs with previously unrecognized anticancer properties that has the potential to reveal new mechanisms and biological processes involved in carcinogenesis or drug resistance. We employed a titration-based paradigm (quantitative high-throughput screening or qHTS), where all compounds were tested at multiple concentrations for their effect on cell viability. Concentration-response curves (CRCs) were derived directly from the primary screen, and both potency and efficacy values were used to identify compounds with robust bioactivity profiles. We screened the NIH Chemical Genomics Center (NCGC) Pharmaceutical Collection (NPC) and Mechanism Interrogation Plate (MIPE) small molecule collections of approved and investigational compounds against these cell lines; and measured metabolically active cells after 48 hours of compound treatment as a proxy for cell viability. […] Assay Submitter: Nathalia J. Martinez, National Center for Advancing Translational Sciences, National Institutes of Health, Rockville, MD, USA; email: natalia.martinez@nih.gov Shen, M et al. Quantitative high-throughput phenotypic screening of pediatric cancer cell lines identifies multiple opportunities for drug repurposing. Oncotarget 2017 Dec 19;9(4):4758-4772. PMID 29435139.
The cells were obtained from University of North Carolina (UNC), Pediatric Preclinical Testing Program (PPT), and Coriell Institute (CI). qHTS cell viability assay: Cells were assayed in growth media at a density of 500-1,000 cells/well. Five microliters of cells were dispensed into 1,536-well, white, solid-bottom, TC-treated plates (Greiner Bio One) using a multidrop dispenser and incubated at 37 degrees C, 5% CO2, under a humidified atmosphere for 5 hours. Twenty-three nanoliters of compounds and controls (neutral control DMSO or positive control bortezomib at final concentration of 2.3 µM) were subsequently transferred by Kalypsys pintool. For primary screens, the MIPE collection was tested at 11-point dilutions (final concentrations range from 0.78 nM to 46 µM) and the NPC collection at 8-point dilutions (final concentrations range from 0.59 nM to 46 µM). Compounds tested in follow-up screens were assayed at 11-point dilutions. Cells were incubated for 48 hours, followed by addition of 3 µL of CellTiter-Glo (Promega). After a 15 min incubation at room temperature, samples were analyzed for luminescence intensity using a ViewLux High-throughput CCD imager equipped with clear filters.
Potency means the concentration at half of the fitted maximal effect.

Row | SMILES | Potency
1 | CN1C[C@@H](NS(=O)(=O)N(C)C)C[C@@H]2c3cccc4c3c(cn4C)C[C@H]21 | inactive
2 | CN1C(=O)[C@@H](NC(=O)c2cc3ccccc3[nH]2)N=C(c2ccccc2)c2ccccc21 | inactive
3 | CCOC(=O)c1ncn2c1CN(C)C(=O)c1c(I)cccc1-2 | inactive
4 | O=C1NCN(c2ccccc2)C12CCN(CCCOc1ccc(F)cc1)CC2 | inactive
5 | CCCCCCCCC(=O)NCc1ccc(O)c(OC)c1 | 1 nM (active)
6 | O=C(N[C@@H]1N=C(c2ccccc2F)c2cccc3c2N(CC3)C1=O)c1cc2ccccc2[nH]1 | inactive
7 | C=CCN1CC[C@]23CCCC[C@H]2[C@H]1Cc1ccc(O)cc13 | inactive
8 | CNC(=O)NC(O)C(Cl)(Cl)Cl (stereo not given) | inactive
9 | CCOC(=O)NC(O)C(Cl)(Cl)Cl (stereo not given) | inactive
10 | COc1cc(CC(C)N)cc2c1OCO2 (stereo not given) | inactive
11 | CC(C)C(Br)C(=O)NC(N)=O (stereo not given) | inactive
12 | COc1ccc(CN2CCNCC2)c(OC)c1OC | inactive
13 | CCN(CC)CCOC(=O)C(C)(c1ccccc1)c1ccccc1 | inactive
14 | C[C@H](N)[C@H](O)c1ccc(O)c(O)c1 | inactive
15 | CC1COC2(c3ccccc3Cl)c3cc(Cl)ccc3NC(=O)CN12 (stereo not given) | inactive
16 | C[C@]12CC[C@H]3[C@@H](CCC4=CC(=O)CC[C@@]43C)[C@@H]1CC[C@@H]2C(=O)O | inactive
17 | COc1cc(CC#N)cc(OC)c1OC | inactive
18 | COc1ccc(C(=O)N2CCCC2=O)cc1 | inactive
19 | Nc1ccccc1C(=O)OCC(O)CO (stereo not given) | inactive
20 | CC(C)(O)C(Cl)(Cl)Cl | inactive

Row | SMILES | Potency
21 | C[C@]12Cc3nonc3C[C@@H]1CC[C@@H]1[C@@H]2CC[C@@]2(C)[C@H]1CC[C@]2(C)O | inactive
22 | Clc1ccc(CO/N=C(\Cn2ccnc2)c2ccc(Cl)cc2Cl)c(Cl)c1 | inactive
23 | O=C(CCCCl)c1ccc(F)cc1 | inactive
24 | Cc1c(Cl)c(=O)oc2cc(OP(=O)(OCCCl)OCCCl)ccc12 | inactive
25 | Cc1nnc2n1-c1sc(CCC(=O)N3CCOCC3)cc1C(c1ccccc1Cl)=NC2 | inactive
26 | CN1CCc2cc(Cl)c(O)cc2[C@H]2c3ccccc3CC[C@@H]21 | inactive
27 | Cc1ncc2n1-c1ccc(Cl)cc1C(c1ccccc1F)=NC2 | inactive
28 | CN(C)C(=S)SSC(=S)N(C)C | 531 nM (active)
29 | O=C(O)CCCCCCNC1c2ccccc2CCc2ccccc21 | inactive
30 | CCN(CC)C(C)C(=O)c1ccccc1 (stereo not given) | inactive
31 | COP(=S)(OC)Oc1ccc(Sc2ccc(OP(=S)(OC)OC)cc2)cc1 | inactive
32 | CCOC(=O)C(c1c(O)c2ccccc2oc1=O)c1c(O)c2ccccc2oc1=O | inactive
33 | CC(Cc1ccccc1)NCCCCl (stereo not given) | inactive
34 | Cc1nc2ccccc2c(=O)n1-c1ccccc1Cl | inactive
35 | C[C@@H]1CC[C@H]2[C@@H](C)C(=O)O[C@@H]3O[C@@]4(C)CC[C@@H]1[C@]32OO4 | inactive
36 | CCS(=O)(=O)C(C)(C)S(=O)(=O)CC | inactive
37 | COC(=O)C1=CCCN(C)C1 | inactive
38 | O=C(O)c1nn(Cc2ccc(Cl)cc2Cl)c2ccccc12 | inactive
39 | CC(Cc1ccccc1)NCc1ccccc1Cl (stereo not given) | inactive
40 | CN1C(=O)CN=C(c2ccccc2)c2cc([N+](=O)[O-])ccc21 | inactive
